This passage reports binding signal results from PMC5700166.

In the experiment the target is GST-Hu-p50 (Homo sapiens, UniProt P19838 7-356). As to the kind of experiment: protein-binding microarray (PBM); PBM: ~300 nM protein, 6 mM HEPES pH 7.8, 80 mM KCl, 0.5 mM EDTA, 0.5 mM EGTA, 6% glycerol, 35 ng/ul poly-dIdC, 1% milk, 1 h, room temperature; Ap Aiptasia and Nv Nematostella (sea anemones) / Co Capsaspora / Aq Amphimedon (sponge) / Dm Drosophila / Hu human; RHD is the Rel homology domain; high values mean tight binding. Particulars: dsDNA, one strand shown.
Chain of GST-Hu-p50 (P19838 7-356): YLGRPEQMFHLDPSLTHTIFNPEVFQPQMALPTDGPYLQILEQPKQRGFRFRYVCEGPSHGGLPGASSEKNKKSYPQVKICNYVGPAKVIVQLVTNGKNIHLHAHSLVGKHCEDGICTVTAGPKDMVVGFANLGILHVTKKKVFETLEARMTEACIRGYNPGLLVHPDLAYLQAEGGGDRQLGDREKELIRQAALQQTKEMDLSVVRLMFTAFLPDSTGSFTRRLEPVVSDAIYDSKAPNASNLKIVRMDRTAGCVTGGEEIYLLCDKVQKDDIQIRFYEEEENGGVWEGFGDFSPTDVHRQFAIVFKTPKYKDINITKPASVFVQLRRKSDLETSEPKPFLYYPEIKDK
In the case of “CCGATTAACATCAGGGGGTAACCTGATGTTAATCGGGTCTTGATTCGCTTGACGCTGCTG”, the binding signal is 4.28 z-score.

Take “CCGATTAACATCATAAGGGGTGTTGATGTTAATCGGGTCTTGATTCGCTTGACGCTGCTG”: the binding signal was determined as 1.44 z-score. The value for “CCGATTAACATCAAGGGATTTCCTGATGTTAATCGGGTCTTGATTCGCTTGACGCTGCTG” was 3.68 z-score; that for “CCGATTAACATCAGGGGTATAACTGATGTTAATCGGGTCTTGATTCGCTTGACGCTGCTG” was 1.68 z-score. The value for “CCGATTAACATCAAACAACCCCCTGATGTTAATCGGGTCTTGATTCGCTTGACGCTGCTG” was 5.05 z-score. Take “CCGATTAACATCATTGTCCCTTCTGATGTTAATCGGGTCTTGATTCGCTTGACGCTGCTG”: the binding signal was found to be 1.99 z-score.

With “CCGATTAACATCAGGGATTACCATGATGTTAATCGGGTCTTGATTCGCTTGACGCTGCTG”, the binding signal amounted to 1.76 z-score. In turn, “CCGATTAACATCAGGGAACTCCATGATGTTAATCGGGTCTTGATTCGCTTGACGCTGCTG” returned a binding signal of 1.7 z-score. Next, “CCGATTAACATCACCAAATTCCCTGATGTTAATCGGGTCTTGATTCGCTTGACGCTGCTG”: 4.49 z-score; “CCGATTAACATCAAGTGTTTCCCTGATGTTAATCGGGTCTTGATTCGCTTGACGCTGCTG”: 1.3 z-score.

“CCGATTAACATCAACGTATTCCCTGATGTTAATCGGGTCTTGATTCGCTTGACGCTGCTG” gave a binding signal of 1.19 z-score.

Consider “CCGATTAACATCAGGATAATCCCTGATGTTAATCGGGTCTTGATTCGCTTGACGCTGCTG”, for which the binding signal was 2.15 z-score. Next, “CCGATTAACATCAGAGAAACCCCTGATGTTAATCGGGTCTTGATTCGCTTGACGCTGCTG”: 5.09 z-score; “CCGATTAACATCAGGGACACCCCTGATGTTAATCGGGTCTTGATTCGCTTGACGCTGCTG”: 4.03 z-score; “CCGATTAACATCAGAAAAAACCCTGATGTTAATCGGGTCTTGATTCGCTTGACGCTGCTG”: 4.96 z-score. As to “CCGATTAACATCAGGGGGGCACCTGATGTTAATCGGGTCTTGATTCGCTTGACGCTGCTG”, the binding signal turned out to be 3.33 z-score. The value for “CCGATTAACATCAGGAATAACCCTGATGTTAATCGGGTCTTGATTCGCTTGACGCTGCTG” was 3.24 z-score.

On to “CCGATTAACATCAAGGGAATACCTGATGTTAATCGGGTCTTGATTCGCTTGACGCTGCTG”, for which the binding signal was 2.34 z-score. The sequence “CCGATTAACATCAAATCGGGAAATGATGTTAATCGGGTCTTGATTCGCTTGACGCTGCTG” came in with a binding signal of 1.88 z-score. In turn, “CCGATTAACATCATTGGGAAAAATGATGTTAATCGGGTCTTGATTCGCTTGACGCTGCTG” came in with a binding signal of 2.4 z-score.

In turn, “CCGATTAACATCAGTTCCCCCCATGATGTTAATCGGGTCTTGATTCGCTTGACGCTGCTG” came in with a binding signal of 4.95 z-score. In the case of “CCGATTAACATCAAATACTTCCCTGATGTTAATCGGGTCTTGATTCGCTTGACGCTGCTG”, the binding signal came out at 1.98 z-score. Sequence “CCGATTAACATCAAAATCTTCCCTGATGTTAATCGGGTCTTGATTCGCTTGACGCTGCTG” came in with a binding signal of 3.8 z-score. In turn, “CCGATTAACATCACCCGGGAAAATGATGTTAATCGGGTCTTGATTCGCTTGACGCTGCTG” yielded a binding signal of 3.07 z-score. Take “CCGATTAACATCAGAATTGCCCCTGATGTTAATCGGGTCTTGATTCGCTTGACGCTGCTG”: the binding signal was 4.35 z-score.

Take “CCGATTAACATCAGGGAAACCCATGATGTTAATCGGGTCTTGATTCGCTTGACGCTGCTG”: the binding signal came to 3.11 z-score. In turn, “CCGATTAACATCAGAGTTTCCCATGATGTTAATCGGGTCTTGATTCGCTTGACGCTGCTG” registered a binding signal of 2.22 z-score. Sequence “CCGATTAACATCACTGGGAAAACTGATGTTAATCGGGTCTTGATTCGCTTGACGCTGCTG” gave a binding signal of 2.39 z-score. The value for “CCGATTAACATCAAGGAATACCCTGATGTTAATCGGGTCTTGATTCGCTTGACGCTGCTG” was 4.19 z-score.

As to “CCGATTAACATCAAGGACTTCCCTGATGTTAATCGGGTCTTGATTCGCTTGACGCTGCTG”, the binding signal turned out to be 2.42 z-score. For “CCGATTAACATCACCTTCCCCCCTGATGTTAATCGGGTCTTGATTCGCTTGACGCTGCTG”, the binding signal turned out to be 4.59 z-score. Take “CCGATTAACATCACGTATTTCCCTGATGTTAATCGGGTCTTGATTCGCTTGACGCTGCTG”: the binding signal was determined as 3.02 z-score. For “CCGATTAACATCAGGGCAGTACCTGATGTTAATCGGGTCTTGATTCGCTTGACGCTGCTG”, the binding signal worked out at 2.22 z-score. The value for “CCGATTAACATCAGGGGGATCACTGATGTTAATCGGGTCTTGATTCGCTTGACGCTGCTG” was 5.04 z-score; that for “CCGATTAACATCAGGAGTTTCCCTGATGTTAATCGGGTCTTGATTCGCTTGACGCTGCTG” was 4.81 z-score. Turning to “CCGATTAACATCATGGGGACGACTGATGTTAATCGGGTCTTGATTCGCTTGACGCTGCTG”, the binding signal was found to be 2.41 z-score. “CCGATTAACATCAGGGGTGGGAATGATGTTAATCGGGTCTTGATTCGCTTGACGCTGCTG” had a binding signal of 1.53 z-score. Consider “CCGATTAACATCACGGAGTTCCCTGATGTTAATCGGGTCTTGATTCGCTTGACGCTGCTG”, for which the binding signal was 1.87 z-score. In turn, “CCGATTAACATCAGGGGGTATACTGATGTTAATCGGGTCTTGATTCGCTTGACGCTGCTG” gave a binding signal of 3.99 z-score.
